Tests used:
[1] = biological target: T1, Mitogen-activated protein kinase 12 (Homo sapiens) (UniProt P53778); conditions: at 1 µM;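 further: values are averaged p38gamma kinase inhibition readings, compounds tested at 1 µM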
T1 sequence (whole entry): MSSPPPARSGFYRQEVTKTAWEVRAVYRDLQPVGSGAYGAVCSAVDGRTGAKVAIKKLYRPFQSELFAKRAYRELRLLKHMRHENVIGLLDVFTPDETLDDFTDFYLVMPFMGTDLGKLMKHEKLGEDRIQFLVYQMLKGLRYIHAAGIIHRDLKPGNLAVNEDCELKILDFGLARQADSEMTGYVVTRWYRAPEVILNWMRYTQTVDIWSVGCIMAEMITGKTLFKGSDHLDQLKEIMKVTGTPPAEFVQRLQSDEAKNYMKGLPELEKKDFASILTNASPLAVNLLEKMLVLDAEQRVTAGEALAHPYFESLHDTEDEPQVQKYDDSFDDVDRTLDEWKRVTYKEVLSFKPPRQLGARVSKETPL

[2] = biological target: SRSF protein kinase 1 (Homo sapiens) (UniProt Q96SB4); conditions: at 0.1 µM
[3] = biological target: SRSF protein kinase 1 (Homo sapiens) (UniProt Q96SB4); conditions: at 1 µM
[4] = biological target: Phosphatidylinositol 4,5-bisphosphate 3-kinase catalytic subunit alpha isoform (Homo sapiens) (UniProt P42336); conditions: at 0.1 µM
[5] = biological target: Phosphatidylinositol 4,5-bisphosphate 3-kinase catalytic subunit alpha isoform (Homo sapiens) (UniProt P42336); conditions: at 1 µM
[6] = biological target: T2, Phosphatidylinositol 4,5-bisphosphate 3-kinase catalytic subunit delta isoform (Homo sapiens) (UniProt O00329); conditions: at 0.1 µM
T2 sequence (whole entry): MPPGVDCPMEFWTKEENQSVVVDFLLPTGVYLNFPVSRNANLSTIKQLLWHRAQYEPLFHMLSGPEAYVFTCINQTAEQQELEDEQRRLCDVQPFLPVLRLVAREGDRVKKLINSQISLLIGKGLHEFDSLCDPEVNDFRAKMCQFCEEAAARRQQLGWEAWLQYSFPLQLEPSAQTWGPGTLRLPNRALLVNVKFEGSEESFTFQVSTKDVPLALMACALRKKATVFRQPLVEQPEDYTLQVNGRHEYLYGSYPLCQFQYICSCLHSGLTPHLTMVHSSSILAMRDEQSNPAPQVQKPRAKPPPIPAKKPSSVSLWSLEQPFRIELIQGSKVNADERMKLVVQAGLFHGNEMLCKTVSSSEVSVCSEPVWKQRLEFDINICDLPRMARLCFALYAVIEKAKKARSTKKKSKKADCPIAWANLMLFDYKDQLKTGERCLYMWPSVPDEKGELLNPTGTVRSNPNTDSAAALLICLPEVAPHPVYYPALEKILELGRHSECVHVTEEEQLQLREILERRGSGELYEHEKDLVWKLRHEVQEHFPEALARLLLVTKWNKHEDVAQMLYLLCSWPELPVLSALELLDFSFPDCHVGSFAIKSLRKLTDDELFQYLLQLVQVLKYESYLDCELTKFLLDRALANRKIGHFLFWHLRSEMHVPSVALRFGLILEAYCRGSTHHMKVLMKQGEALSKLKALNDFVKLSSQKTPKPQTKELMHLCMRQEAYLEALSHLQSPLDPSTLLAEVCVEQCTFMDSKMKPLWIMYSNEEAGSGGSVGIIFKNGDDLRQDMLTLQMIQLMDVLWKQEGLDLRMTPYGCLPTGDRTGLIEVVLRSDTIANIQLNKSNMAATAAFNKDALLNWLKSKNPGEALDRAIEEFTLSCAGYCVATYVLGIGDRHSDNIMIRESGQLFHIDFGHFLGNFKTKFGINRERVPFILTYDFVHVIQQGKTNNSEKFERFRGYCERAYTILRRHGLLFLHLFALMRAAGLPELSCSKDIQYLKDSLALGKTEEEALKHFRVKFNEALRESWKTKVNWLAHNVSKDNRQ

[7] = biological target: T2, Phosphatidylinositol 4,5-bisphosphate 3-kinase catalytic subunit delta isoform (Homo sapiens); conditions: at 1 µM
[8] = biological target: Phosphatidylinositol 4-kinase beta (Homo sapiens) (UniProt Q9UBF8); conditions: at 0.1 µM
[9] = biological target: Phosphatidylinositol 4-kinase beta (Homo sapiens) (UniProt Q9UBF8); conditions: at 1 µM
[10] = biological target: Sphingosine kinase 1 (Homo sapiens) (UniProt Q9NYA1); conditions: at 0.1 µM
[11] = biological target: Sphingosine kinase 1 (Homo sapiens) (UniProt Q9NYA1); conditions: at 1 µM
[12] = biological target: T3, Sphingosine kinase 2 (Homo sapiens) (UniProt Q9NRA0); conditions: at 0.1 µM
T3 sequence (whole entry): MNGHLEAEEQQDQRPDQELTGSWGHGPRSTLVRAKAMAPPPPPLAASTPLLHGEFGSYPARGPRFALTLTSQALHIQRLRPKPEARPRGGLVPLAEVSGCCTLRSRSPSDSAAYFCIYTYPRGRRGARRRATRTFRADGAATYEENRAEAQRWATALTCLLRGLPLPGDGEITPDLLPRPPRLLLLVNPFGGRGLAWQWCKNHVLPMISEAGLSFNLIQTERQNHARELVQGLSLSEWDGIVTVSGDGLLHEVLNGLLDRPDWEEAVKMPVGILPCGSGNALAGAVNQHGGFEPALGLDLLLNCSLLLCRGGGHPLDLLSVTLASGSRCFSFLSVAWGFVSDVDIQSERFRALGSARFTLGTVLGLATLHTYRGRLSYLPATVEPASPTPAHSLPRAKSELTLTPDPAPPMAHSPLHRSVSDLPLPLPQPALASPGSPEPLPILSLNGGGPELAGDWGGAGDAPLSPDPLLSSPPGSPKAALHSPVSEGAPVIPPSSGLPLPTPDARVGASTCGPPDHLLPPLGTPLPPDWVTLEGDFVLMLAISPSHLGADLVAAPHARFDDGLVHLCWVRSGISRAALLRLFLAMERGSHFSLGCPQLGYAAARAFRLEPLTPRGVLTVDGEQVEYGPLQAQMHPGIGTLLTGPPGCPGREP

[13] = biological target: T3, Sphingosine kinase 2 (Homo sapiens); conditions: at 1 µM
[14] = biological target: Casein kinase II subunit alpha (Homo sapiens) (UniProt P68400); conditions: at 0.1 µM
[15] = biological target: Casein kinase II subunit alpha (Homo sapiens) (UniProt P68400); conditions: at 1 µM
[16] = biological target: T4, Inhibitor of nuclear factor kappa-B kinase subunit alpha (Homo sapiens) (UniProt O15111); conditions: at 0.1 µM
T4 sequence (whole entry): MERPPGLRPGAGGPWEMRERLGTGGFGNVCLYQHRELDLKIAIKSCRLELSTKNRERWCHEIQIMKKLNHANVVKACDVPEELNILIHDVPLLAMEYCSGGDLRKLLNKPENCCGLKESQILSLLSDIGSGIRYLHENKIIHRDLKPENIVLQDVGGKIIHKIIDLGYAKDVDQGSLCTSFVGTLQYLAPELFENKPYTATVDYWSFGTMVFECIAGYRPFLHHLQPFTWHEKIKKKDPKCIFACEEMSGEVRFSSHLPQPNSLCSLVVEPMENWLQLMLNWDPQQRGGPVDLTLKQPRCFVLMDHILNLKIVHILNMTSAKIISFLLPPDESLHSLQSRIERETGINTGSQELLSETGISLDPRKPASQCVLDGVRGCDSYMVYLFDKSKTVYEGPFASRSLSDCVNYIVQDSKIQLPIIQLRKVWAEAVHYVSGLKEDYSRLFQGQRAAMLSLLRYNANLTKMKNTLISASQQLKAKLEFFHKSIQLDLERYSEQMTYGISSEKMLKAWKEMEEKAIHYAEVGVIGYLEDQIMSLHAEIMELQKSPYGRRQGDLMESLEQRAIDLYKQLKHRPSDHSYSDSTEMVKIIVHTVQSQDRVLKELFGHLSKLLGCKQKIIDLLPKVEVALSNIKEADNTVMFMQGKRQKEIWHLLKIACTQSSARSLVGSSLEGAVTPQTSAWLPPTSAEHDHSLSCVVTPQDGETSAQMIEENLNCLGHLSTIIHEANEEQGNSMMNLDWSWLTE

[17] = biological target: T4, Inhibitor of nuclear factor kappa-B kinase subunit alpha (Homo sapiens); conditions: at 1 µM
[18] = biological target: T5, Inhibitor of nuclear factor kappa-B kinase subunit beta (Homo sapiens) (UniProt O14920); conditions: at 0.1 µM
T5 sequence (whole entry): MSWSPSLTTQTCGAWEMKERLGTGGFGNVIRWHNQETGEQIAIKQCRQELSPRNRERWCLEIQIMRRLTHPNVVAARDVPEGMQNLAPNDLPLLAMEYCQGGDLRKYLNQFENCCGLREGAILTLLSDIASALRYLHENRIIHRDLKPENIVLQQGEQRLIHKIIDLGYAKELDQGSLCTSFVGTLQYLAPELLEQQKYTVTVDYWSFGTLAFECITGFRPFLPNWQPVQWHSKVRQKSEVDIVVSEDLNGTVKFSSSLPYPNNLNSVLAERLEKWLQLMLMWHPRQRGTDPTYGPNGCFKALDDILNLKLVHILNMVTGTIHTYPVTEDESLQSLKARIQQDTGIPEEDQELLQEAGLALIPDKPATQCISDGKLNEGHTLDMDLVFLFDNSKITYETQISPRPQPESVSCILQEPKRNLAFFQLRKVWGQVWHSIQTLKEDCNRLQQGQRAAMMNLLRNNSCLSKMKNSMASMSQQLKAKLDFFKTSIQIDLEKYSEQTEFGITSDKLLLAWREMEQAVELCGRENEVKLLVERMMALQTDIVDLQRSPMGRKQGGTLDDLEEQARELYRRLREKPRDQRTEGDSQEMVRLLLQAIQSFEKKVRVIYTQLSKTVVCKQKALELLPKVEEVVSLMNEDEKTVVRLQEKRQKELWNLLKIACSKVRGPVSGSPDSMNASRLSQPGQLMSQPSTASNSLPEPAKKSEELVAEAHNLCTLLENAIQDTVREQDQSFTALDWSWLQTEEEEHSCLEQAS

[19] = biological target: T5, Inhibitor of nuclear factor kappa-B kinase subunit beta (Homo sapiens); conditions: at 1 µM
[20] = biological target: T6, Inhibitor of nuclear factor kappa-B kinase subunit epsilon (Homo sapiens) (UniProt Q14164); conditions: at 0.1 µM;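 further: mean inhibition of IKKε reported, from the GSK PKIS dataset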
T6 sequence (whole entry): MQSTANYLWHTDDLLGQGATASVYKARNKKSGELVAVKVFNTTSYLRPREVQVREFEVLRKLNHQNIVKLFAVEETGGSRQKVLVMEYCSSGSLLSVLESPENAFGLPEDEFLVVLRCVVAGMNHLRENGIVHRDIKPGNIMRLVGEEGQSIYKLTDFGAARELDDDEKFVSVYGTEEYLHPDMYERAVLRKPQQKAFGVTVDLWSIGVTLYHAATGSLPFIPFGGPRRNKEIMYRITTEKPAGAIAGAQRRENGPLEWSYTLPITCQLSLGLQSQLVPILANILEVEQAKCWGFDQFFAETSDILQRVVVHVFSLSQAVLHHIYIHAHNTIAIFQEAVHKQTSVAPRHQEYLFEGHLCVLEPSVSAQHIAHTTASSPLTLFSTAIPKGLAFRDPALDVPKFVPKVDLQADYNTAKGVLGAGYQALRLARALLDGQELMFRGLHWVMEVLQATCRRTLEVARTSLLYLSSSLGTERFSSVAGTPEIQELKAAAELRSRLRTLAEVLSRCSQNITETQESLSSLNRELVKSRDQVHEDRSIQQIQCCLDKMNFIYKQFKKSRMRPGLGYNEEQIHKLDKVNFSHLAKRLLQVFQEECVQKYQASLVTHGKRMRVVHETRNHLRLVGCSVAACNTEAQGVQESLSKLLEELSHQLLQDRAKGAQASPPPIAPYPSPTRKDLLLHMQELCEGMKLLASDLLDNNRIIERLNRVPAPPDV

Sphingosine kinase 1 (Homo sapiens), sequence (Q9NYA1 whole entry): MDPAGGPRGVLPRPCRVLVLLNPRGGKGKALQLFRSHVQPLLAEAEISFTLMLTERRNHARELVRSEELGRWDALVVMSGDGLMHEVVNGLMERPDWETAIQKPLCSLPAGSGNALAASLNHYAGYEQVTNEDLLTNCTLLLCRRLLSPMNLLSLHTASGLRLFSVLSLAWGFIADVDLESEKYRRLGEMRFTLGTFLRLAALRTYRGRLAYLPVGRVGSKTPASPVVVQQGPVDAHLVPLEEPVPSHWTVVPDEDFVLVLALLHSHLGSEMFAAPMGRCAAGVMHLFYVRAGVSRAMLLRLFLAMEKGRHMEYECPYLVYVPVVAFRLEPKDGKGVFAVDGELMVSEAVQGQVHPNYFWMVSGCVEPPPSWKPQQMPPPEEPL
Phosphatidylinositol 4-kinase beta (Homo sapiens), sequence (Q9UBF8 2-816 limits assumed): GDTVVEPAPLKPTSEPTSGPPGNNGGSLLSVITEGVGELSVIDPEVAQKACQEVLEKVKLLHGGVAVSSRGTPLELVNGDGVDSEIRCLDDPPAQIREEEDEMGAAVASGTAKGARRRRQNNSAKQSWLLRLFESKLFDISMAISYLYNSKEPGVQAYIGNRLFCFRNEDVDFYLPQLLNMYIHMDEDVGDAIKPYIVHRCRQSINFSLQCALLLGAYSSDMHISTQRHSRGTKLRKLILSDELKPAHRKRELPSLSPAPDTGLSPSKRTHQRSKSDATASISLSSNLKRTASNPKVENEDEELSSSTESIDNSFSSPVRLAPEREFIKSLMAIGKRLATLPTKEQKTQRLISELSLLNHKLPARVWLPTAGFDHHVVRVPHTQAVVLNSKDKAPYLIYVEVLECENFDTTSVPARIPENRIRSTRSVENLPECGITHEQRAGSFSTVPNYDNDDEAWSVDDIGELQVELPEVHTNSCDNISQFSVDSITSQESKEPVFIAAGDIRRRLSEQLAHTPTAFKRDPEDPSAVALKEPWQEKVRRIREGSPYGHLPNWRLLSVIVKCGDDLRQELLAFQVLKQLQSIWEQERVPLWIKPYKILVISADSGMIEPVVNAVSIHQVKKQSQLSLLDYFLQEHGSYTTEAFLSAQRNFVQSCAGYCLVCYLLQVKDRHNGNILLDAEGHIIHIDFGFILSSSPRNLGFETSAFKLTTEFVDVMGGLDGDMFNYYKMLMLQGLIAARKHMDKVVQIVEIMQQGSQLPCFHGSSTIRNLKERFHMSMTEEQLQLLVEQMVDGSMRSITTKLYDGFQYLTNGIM
Casein kinase II subunit alpha (Homo sapiens), sequence (P68400 whole entry, looked up): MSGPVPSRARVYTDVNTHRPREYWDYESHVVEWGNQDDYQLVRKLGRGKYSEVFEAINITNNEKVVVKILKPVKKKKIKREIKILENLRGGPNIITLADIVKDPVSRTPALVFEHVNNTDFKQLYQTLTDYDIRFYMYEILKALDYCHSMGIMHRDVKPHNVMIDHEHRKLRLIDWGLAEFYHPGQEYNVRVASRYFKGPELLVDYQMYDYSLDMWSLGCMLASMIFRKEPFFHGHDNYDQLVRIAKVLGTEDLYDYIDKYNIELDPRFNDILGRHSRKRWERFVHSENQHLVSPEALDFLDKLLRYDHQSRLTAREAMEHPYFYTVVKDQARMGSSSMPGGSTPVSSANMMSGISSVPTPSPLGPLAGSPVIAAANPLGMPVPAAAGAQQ
Phosphatidylinositol 4,5-bisphosphate 3-kinase catalytic subunit alpha isoform (Homo sapiens), sequence (P42336 whole entry, canonical isoform): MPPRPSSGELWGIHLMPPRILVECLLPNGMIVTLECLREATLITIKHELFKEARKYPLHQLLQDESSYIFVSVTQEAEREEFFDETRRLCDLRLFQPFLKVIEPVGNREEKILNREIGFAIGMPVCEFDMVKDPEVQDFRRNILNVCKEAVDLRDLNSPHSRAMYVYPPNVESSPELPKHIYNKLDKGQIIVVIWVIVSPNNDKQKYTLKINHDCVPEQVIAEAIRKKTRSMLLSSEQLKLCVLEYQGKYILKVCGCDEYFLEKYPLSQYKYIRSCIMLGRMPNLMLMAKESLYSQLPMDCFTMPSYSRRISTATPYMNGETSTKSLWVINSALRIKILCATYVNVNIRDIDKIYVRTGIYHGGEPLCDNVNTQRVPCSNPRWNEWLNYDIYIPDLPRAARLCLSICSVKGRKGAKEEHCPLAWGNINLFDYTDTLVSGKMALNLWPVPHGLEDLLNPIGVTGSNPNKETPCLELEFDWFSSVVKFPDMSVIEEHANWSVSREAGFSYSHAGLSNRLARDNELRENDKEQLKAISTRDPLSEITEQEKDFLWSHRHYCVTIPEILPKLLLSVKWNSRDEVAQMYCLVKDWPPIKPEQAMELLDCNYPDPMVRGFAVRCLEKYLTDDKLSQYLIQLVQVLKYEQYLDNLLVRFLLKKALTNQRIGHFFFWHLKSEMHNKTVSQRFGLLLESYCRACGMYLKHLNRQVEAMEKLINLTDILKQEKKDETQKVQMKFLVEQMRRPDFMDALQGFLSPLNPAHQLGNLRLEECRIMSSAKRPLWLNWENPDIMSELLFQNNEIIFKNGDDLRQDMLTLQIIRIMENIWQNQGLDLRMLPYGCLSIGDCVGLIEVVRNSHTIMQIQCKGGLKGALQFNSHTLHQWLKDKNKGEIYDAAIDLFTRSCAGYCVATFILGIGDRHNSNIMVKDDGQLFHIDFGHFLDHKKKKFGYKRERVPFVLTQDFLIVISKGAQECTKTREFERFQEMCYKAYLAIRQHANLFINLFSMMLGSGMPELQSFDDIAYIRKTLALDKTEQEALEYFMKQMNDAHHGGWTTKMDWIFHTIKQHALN
SRSF protein kinase 1 (Homo sapiens), sequence (Q96SB4 whole entry, canonical isoform): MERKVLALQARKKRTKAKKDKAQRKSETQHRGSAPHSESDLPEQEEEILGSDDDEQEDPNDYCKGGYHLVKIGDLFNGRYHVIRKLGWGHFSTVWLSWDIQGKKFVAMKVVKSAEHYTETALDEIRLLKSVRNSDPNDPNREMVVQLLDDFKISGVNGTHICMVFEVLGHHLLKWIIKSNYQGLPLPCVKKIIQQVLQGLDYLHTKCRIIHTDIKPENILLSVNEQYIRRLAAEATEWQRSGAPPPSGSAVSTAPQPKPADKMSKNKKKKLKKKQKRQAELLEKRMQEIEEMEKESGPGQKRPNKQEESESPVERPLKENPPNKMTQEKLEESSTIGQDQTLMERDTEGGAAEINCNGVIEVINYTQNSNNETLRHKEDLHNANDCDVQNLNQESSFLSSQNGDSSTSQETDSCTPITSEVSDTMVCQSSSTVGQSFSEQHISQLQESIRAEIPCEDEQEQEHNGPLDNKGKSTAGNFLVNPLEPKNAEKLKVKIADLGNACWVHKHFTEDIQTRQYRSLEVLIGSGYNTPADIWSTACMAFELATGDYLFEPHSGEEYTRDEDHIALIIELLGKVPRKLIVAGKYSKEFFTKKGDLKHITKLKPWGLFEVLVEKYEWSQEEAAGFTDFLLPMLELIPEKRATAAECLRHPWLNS

SMILES	inhibition [1] [%]	inhibition [2] [%]	inhibition [3] [%]	inhibition [4] [%]	inhibition [5] [%]	inhibition [6] [%]	inhibition [7] [%]	inhibition [8] [%]	inhibition [9] [%]	inhibition [10] [%]	inhibition [11] [%]	inhibition [12] [%]	inhibition [13] [%]	inhibition [14] [%]	inhibition [15] [%]	inhibition [16] [%]	inhibition [17] [%]	inhibition [18] [%]	inhibition [19] [%]	inhibition [20] [%]
COc1cc2c(cc1Nc1nc(Nc3ccsc3C(N)=O)c3cc[nH]c3n1)N(C(=O)CN(C)C)CCC2(C)C	4.23	-1.82	15.8	4.65	5.27	2.82	13.9	-0.32	-1.38	3.22	1.56	-0.3	-2.8	39.4	75.3	5.27	0.27	8.68	6.07	10.8
COc1cc(N2CCN(C(C)C)CC2)ccc1Nc1nc(Nc2ccc(F)cc2C(N)=O)c2cc[nH]c2n1	2.22	-2.51	1.46	0.53	0.95	-1.34	2.71	0.5	-1.98	0.81	0.04	-0.73	-1.03	15.7	54.7	0.45	-0.19	2.59	3.32	0.77
NS(=O)(=O)c1ccc(N/N=C2\C(=O)Nc3ccc4ncccc4c32)cc1	18.9	-3.05	-3.18	1.35	7.38	1.9	8.23	1.16	0.49	-2.17	-1.18	0.16	7.47	5.01	32.2	9.67	20	4.79	26	8.67
NC(=O)c1sc(-n2cnc3ccc(C(F)(F)F)cc32)cc1OCc1ccccc1Br	2.37	-1.69	-2.85	3.78	4.29	1.52	4.21	-2.33	-2.08	2.38	-0.89	-0.23	-0.48	3.45	5.66	12.5	11.2	6.41	6.44	5.17
COc1ccc2[nH]c3c4[nH]c5ccc(OC)cc5c4c4c(c3c2c1)C(=O)NC4=O	1.03	-1	6.5	6.77	14.6	4.48	10.1	-1.55	-0.12	-3.65	-1.68	-2.46	-0.32	6.4	15.9	5.28	6.84	3.54	4.71	13.5
c1cc(-c2cnn3nc(N4CCOCC4)ccc23)nc(NC2CC2)n1	13.6	-1.17	1.29	2.09	6.22	1.85	4.21	0.77	21	-1.93	0.41	0	1.66	1.46	7.14	6.71	15.7	3.81	5.82	2.67
CCN(CC)S(=O)(=O)c1ccc(OC)c(Nc2ncc(-c3ccccc3)o2)c1	0.41	1.34	2.14	-0.56	-2.02	-0.81	-1.28	1.63	0.66	0.47	-3.4	-1.48	0.49	2.99	15.1	3.54	-6.23	0.24	-0.16	2.98
